In all, about 5,500 compounds went through this assay and about 2,000 (36%) were called active. Not shown: some 18% with an inconclusive outcome. The list shows a part of the results. Unmarked numbers belong to inactive results. Cut-off read from the data, not from the text of the source: active = normalized growth mostly below about 0.91 (no sharp cut-off); inconclusive = no clear call, values can overlap the other calls; inactive = mostly above about 0.92.
Test: chemical genetic growth profiling, strain panel (AID 1159580);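 note: tested at 20 µM; growth read once vehicle control cultures reached saturation at 30 °C; 1 = growth at the plate median or of vehicle wells; lower values mean less growth of the strain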
Conditions: S. cerevisiae deletion strains, growth OD

Cc1cc(C(=O)O/N=C(/N)c2ccc(C(C)(C)C)cc2)no1
normalized growth (locus YAR019C, strain CDC15, stronger effect = lower value): 0.972
normalized growth (locus YBL105C, strain PKC1, stronger effect = lower value): 0.979
normalized growth (locus YBR135W, strain CKS1, stronger effect = lower value): 0.975
normalized growth (locus YBR136W, strain MEC1, stronger effect = lower value): 0.985
normalized growth (locus YBR160W, strain CDC28, stronger effect = lower value): 0.979
normalized growth (locus YDL017W, strain CDC7, stronger effect = lower value): 0.993
normalized growth (locus YDL028C, strain MPS1, stronger effect = lower value): 0.971
normalized growth (locus YDL101C, strain DUN1, stronger effect = lower value): 0.993
normalized growth (locus YDL108W, strain KIN28, stronger effect = lower value): 0.976
normalized growth (locus YDL132W, strain cdc53, stronger effect = lower value): 0.975
normalized growth (locus YDL214C, strain PRR2, stronger effect = lower value): 0.909
normalized growth (locus YDR052C, strain DBF4, stronger effect = lower value): 0.986
normalized growth (locus YDR054C, strain cdc34, stronger effect = lower value): 0.963
normalized growth (locus YDR226W, strain ADK1, stronger effect = lower value): 0.983
normalized growth (locus YDR477W, strain SNF1, stronger effect = lower value): 0.911
normalized growth (locus YER123W, strain YCK3, stronger effect = lower value): 0.901
normalized growth (locus YER133W, strain GLC7, stronger effect = lower value): 0.882
normalized growth (locus YFL009W, strain cdc4, stronger effect = lower value): 0.952
normalized growth (locus YFL029C, strain CAK1, stronger effect = lower value): 0.969
normalized growth (locus YFR003C, strain YPI1, stronger effect = lower value): 0.986
normalized growth (locus YFR019W, strain FAB1, stronger effect = lower value): 0.922
normalized growth (locus YFR028C, strain CDC14, stronger effect = lower value): 0.98
normalized growth (locus YGR040W, strain KSS1, stronger effect = lower value): 0.956
normalized growth (locus YGR052W, strain FMP48, stronger effect = lower value): 0.958
normalized growth (locus YGR092W, strain DBF2, stronger effect = lower value): 0.906
normalized growth (locus YHR030C, strain SLT2, stronger effect = lower value): 0.77 (active)
normalized growth (locus YHR079C, strain IRE1, stronger effect = lower value): 0.789
normalized growth (locus YHR082C, strain KSP1, stronger effect = lower value): 0.939
normalized growth (locus YHR205W, strain SCH9, stronger effect = lower value): 0.822
normalized growth (locus YIL147C, strain SLN1, stronger effect = lower value): 0.982
normalized growth (locus YJL095W, strain BCK1, stronger effect = lower value): 0.772
normalized growth (locus YJL128C, strain PBS2, stronger effect = lower value): 0.938
normalized growth (locus YJL157C, strain FAR1, stronger effect = lower value): 0.923
normalized growth (locus YJR016C, strain ILV3, stronger effect = lower value): 0.98
normalized growth (locus YJR066W, strain TOR1 (second series), stronger effect = lower value): 0.738
normalized growth (locus YJR066W, strain TOR1, stronger effect = lower value): 0.722
normalized growth (locus YKL048C, strain ELM1, stronger effect = lower value): 1.05
normalized growth (locus YKL067W, strain YNK1, stronger effect = lower value): 0.921
normalized growth (locus YKL101W, strain HSL1, stronger effect = lower value): 1.01
normalized growth (locus YKL193C, strain SDS22, stronger effect = lower value): 0.978
normalized growth (locus YKL203C, strain TOR2, stronger effect = lower value): 0.88
normalized growth (locus YLR113W, strain HOG1, stronger effect = lower value): 0.789 (active)
normalized growth (locus YLR133W, strain CKI1, stronger effect = lower value): 0.943
normalized growth (locus YLR403W, strain SFP1, stronger effect = lower value): 0.852
normalized growth (locus YML070W, strain DAK1, stronger effect = lower value): 0.915
normalized growth (locus YMR001C, strain CDC5, stronger effect = lower value): 0.974
normalized growth (locus YMR205C, strain PFK2 (second series), stronger effect = lower value): 0.916
normalized growth (locus YMR277W, strain FCP1, stronger effect = lower value): 0.961
normalized growth (locus YNL006W, strain LST8, stronger effect = lower value): 0.972
normalized growth (locus YNL020C, strain ARK1, stronger effect = lower value): 0.942
normalized growth (locus YNL161W, strain CBK1, stronger effect = lower value): 0.983
normalized growth (locus YNL183C, strain NPR1, stronger effect = lower value): 0.782
normalized growth (locus YNL207W, strain RIO2, stronger effect = lower value): 0.979
normalized growth (locus YNL222W, strain SSU72, stronger effect = lower value): 0.969
normalized growth (locus YNL307C, strain MCK1 (second series), stronger effect = lower value): 0.939
normalized growth (locus YOL078W, strain AVO1, stronger effect = lower value): 0.979
normalized growth (locus YOL136C, strain PFK27, stronger effect = lower value): 0.959
normalized growth (locus YOR061W, strain CKA2, stronger effect = lower value): 0.93
normalized growth (locus YOR119C, strain RIO1, stronger effect = lower value): 0.911
normalized growth (locus YOR231W, strain MKK1, stronger effect = lower value): 0.803
normalized growth (locus YOR329C, strain SCD5, stronger effect = lower value): 0.987
normalized growth (locus YPL031C, strain PHO85, stronger effect = lower value): 0.901
normalized growth (locus YPL153C, strain RAD53, stronger effect = lower value): 0.893
normalized growth (locus YPL204W, strain HRR25, stronger effect = lower value): 0.914
normalized growth (locus YPL209C, strain IPL1, stronger effect = lower value): 0.974
normalized growth (locus YPL256C, strain CLN2, stronger effect = lower value): 0.884
normalized growth (locus YPR025C, strain CCL1, stronger effect = lower value): 0.973
normalized growth (locus YPR106W, strain ISR1, stronger effect = lower value): 0.98
normalized growth (locus YPR111W, strain DBF20, stronger effect = lower value): 0.964
normalized growth (strain NNK1, stronger effect = lower value): 0.999
normalized growth (strain TSCII, stronger effect = lower value): 0.966

Source: PubChem BioAssay AID1159580 (chemical genetic matrix, 2015)
